In PubChem BioAssay (EPA / NIEHS) one finds AC50 and outcome data, which are given here for 14 compounds.

Holding throughout (conditions): mRNA level, 48 h; actives raise or lower the signal
Read-out in test [1]: sulfotransferase 2A1 (SULT2A1), SULT2A1 (gene 6822)
Nature of the test: LTEA_HepaRG_SULT2A1: Life Technologies and Expression Analysis (LTEA) Assay for sulfotransferase 2A1 (SULT2A1) using HepaRG (AID 2283531). An outline of the steps:
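HepaRG human liver cells, 48 h exposure in serum-free induction medium to 8 half-log concentrations topping at 100 µM (0.5% DMSO), duplicate wells. SULT2A1 mRNA measured by TaqMan qRT-PCR, normalized to ACTB/GAPDH/POLR2A; bidirectional fit against DMSO.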

Read-out in test [2]: Transforming Growth Factor (TGFA), TGFA (gene 7039)
Nature of the test: LTEA_HepaRG_TGFA: Life Technologies and Expression Analysis (LTEA) Assay for Transforming Growth Factor (TGFA) using HepaRG (AID 2283532). An outline of the steps: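 Gene expression of TGFA was quantified by qRT-PCR after human HepaRG cells were treated for 48 h with test chemicals (eight concentrations, highest 100 uM, 0.5% DMSO). Activity in either direction was fitted relative to DMSO.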

Read-out in test [3]: Transforming Growth Factor (TGFB1), TGFB1 (gene 7040)
Put plainly: LTEA_HepaRG_TGFB1: Life Technologies and Expression Analysis (LTEA) Assay for Transforming Growth Factor (TGFB1) Transporter using HepaRG (AID 2283533). In a few lines:
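Differentiated HepaRG cells exposed 48 hr in serum-free induction medium to eight half-log concentrations up to 100 uM (0.5% DMSO), duplicate; TGFB1 mRNA by TaqMan qRT-PCR normalised to ACTB, GAPDH, POLR2A; bidirectional fit against DMSO.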

Read-out in another test: TIMP1, TIMP1 (gene 7076)
Put plainly: LTEA_HepaRG_TIMP1: Life Technologies and Expression Analysis (LTEA) Assay for TIMP1 using HepaRG (AID 2283534).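 As to outcome: TaqMan qRT-PCR signal normalized to ACTB GAPDH and POLR2A housekeeping genes.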 In a few lines:
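Differentiated HepaRG cells exposed 48 h in serum-free induction medium, duplicates, eight half-log concentrations from 100 uM in 0.5% DMSO. TIMP1 mRNA by qRT-PCR normalized to ACTB, GAPDH, POLR2A; bidirectional fitting against DMSO.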

Read-out in test [4]: Tumor necrosis factor receptor 1 (TNFRSF1A), TNFRSF1A (gene 7132)
Put plainly: LTEA_HepaRG_TNFRSF1A: Life Technologies and Expression Analysis (LTEA) Assay for Tumor necrosis factor receptor 1 (TNFRSF1A) using HepaRG (AID 2283535). An outline of the steps: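 Differentiated HepaRG cells in serum-free induction medium, exposed 48 h in duplicate to 8 half-log concentrations up to 100 uM in 0.5% DMSO. TNFRSF1A mRNA by Fluidigm TaqMan qRT-PCR, normalized to ACTB, GAPDH, POLR2A; bidirectional fit.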

Read-out in test [5]: Thyroid Hormone Responsive (THRSP), THRSP (gene 7069)
Put plainly: LTEA_HepaRG_THRSP: Life Technologies and Expression Analysis (LTEA) Assay for Thyroid Hormone Responsive (THRSP) using HepaRG (AID 2283536). In a few lines: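 Cell model: human HepaRG, approx. 100,000 cells/well, 0.5% DMSO vehicle. Exposure lasts 48 h; phenobarbital 1 mM serves as induction positive control. Gene expression is measured by qRT-PCR against three endogenous control genes.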

Read-out in test [6]: Cellular tumor antigen p53 (Homo sapiens) (UniProt P04637)
Nature of the test: LTEA_HepaRG_TP53: Life Technologies and Expression Analysis (LTEA) Assay for Tumor Protein P53 (TP53) using HepaRG (AID 2283537). An outline of the steps: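 Differentiated HepaRG cells in serum-free induction medium exposed 48 h in duplicate to 8 half-log concentrations, top 100 uM, 0.5% DMSO. TP53 mRNA by TaqMan qRT-PCR (Fluidigm), normalized to ACTB, GAPDH, POLR2A; fitted bidirectionally versus DMSO.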

Read-out in test [7]: UDP glucuronosyltransferase (UGT1A1), UGT1A1 (gene 54658)
Nature of the test: LTEA_HepaRG_UGT1A1: Life Technologies and Expression Analysis (LTEA) Assay for UDP glucuronosyltransferase (UGT1A1) using HepaRG (AID 2283538). An outline of the steps:
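mRNA induction or loss of UGT1A1, by TaqMan qRT-PCR, in duplicate HepaRG wells after 48 h exposure to half-log dilutions topping at 100 uM; DMSO (0.5%) served as baseline.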

Read-out in test [8]: UDP glucuronosyltransferase (UGT1A6), UGT1A6 (gene 54578)
Nature of the test: LTEA_HepaRG_UGT1A6: Life Technologies and Expression Analysis (LTEA) Assay for UDP glucuronosyltransferase (UGT1A6) using HepaRG (AID 2283539). In a few lines:
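Differentiated HepaRG cells, ~100,000/well, were exposed for 48 h in serum-free induction medium with 0.5% DMSO to 8-point half-log series topping at 100 uM, in duplicate. mRNA measured by Fluidigm TaqMan qRT-PCR, normalized to ACTB, GAPDH and POLR2A.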

Structures are written as SMILES. Active and inactive are the calls of the source. The calls were made as follows: active = hit-call score of the fitted dose curve at least 0.9, where 1 is the maximum; inactive = score below 0.9.

Cellular tumor antigen p53 (Homo sapiens), sequence (P04637 whole entry, looked up): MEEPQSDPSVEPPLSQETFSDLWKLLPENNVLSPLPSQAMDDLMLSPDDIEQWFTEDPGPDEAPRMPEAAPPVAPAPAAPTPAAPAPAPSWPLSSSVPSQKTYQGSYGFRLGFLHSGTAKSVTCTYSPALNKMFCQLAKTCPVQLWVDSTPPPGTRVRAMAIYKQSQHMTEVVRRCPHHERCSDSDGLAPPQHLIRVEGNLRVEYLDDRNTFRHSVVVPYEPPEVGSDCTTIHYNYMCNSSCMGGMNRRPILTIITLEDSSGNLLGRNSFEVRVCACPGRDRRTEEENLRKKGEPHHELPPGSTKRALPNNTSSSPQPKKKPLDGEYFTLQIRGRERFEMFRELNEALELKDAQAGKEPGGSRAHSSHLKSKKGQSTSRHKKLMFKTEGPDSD

For orientation: AC50 means the concentration at which the activity in the assay is half-maximal. On to `CC(C)NC(=O)N1CC(=O)N(c2cc(Cl)cc(Cl)c2)C1=O`, for which the AC50 in test [1] was 13.1 µM (active); in test [5] it was 50 µM (active); in test [7] it was 4.3 µM (active). In addition, the outcome in [2] is “inactive”; in test [3], “inactive”; in the test with TIMP1, TIMP1 (gene 7076) it was “inactive”; in test [4], “inactive”; in [6] it was “inactive”; in [8], “inactive”.

As for `CC1(C)CCC(=Cc2ccc(Cl)cc2)C1(O)Cn1cncn1` (centres undefined), the outcome in [1] is “inactive”; in [2], “inactive”; in test [3] it was “inactive”; with TIMP1, TIMP1 (gene 7076) it was “inactive”; in test [4], “inactive”; in test [6], “inactive”. Also, the compound was classed as inactive in test [8]. Also, the AC50 is 24.1 µM (active) in [5] and 5.72 µM (active) in test [7].

Regarding `Clc1nc(Cl)nc(Nc2ccccc2Cl)n1`, the outcome in [1] was “inactive”; in [2], “inactive”; in [3], “inactive”; in the test with TIMP1, TIMP1 (gene 7076) it was “inactive”; in [4], “inactive”; in test [5], “inactive”. For the same compound, the outcome in test [6], in test [7] and in test [8] was inactive.

Take `Cc1c(COC(=O)[C@@H]2[C@H](/C=C(\Cl)C(F)(F)F)C2(C)C)cccc1-c1ccccc1`: the outcome in [1] was “inactive”; in [2], “inactive”; in [3], “inactive”; with TIMP1, TIMP1 (gene 7076), “inactive”; in test [4], “inactive”; in test [5] it was “inactive”. Further, the compound was classed as inactive in test [6] and in [8]. Moreover, in test [7], the AC50 was 11.7 µM (active).

In the case of `N#Cc1c[nH]cc1-c1cccc2c1OC(F)(F)O2`, the AC50 in test [1] is 50 µM (active); in [5], 18 µM (active); in test [6], 71.3 µM (active); in test [7], 34.3 µM (active). Further, the outcome was “inactive” in test [2]; “inactive” with TIMP1, TIMP1 (gene 7076); “inactive” in test [4]; “inactive” in [8].

As for `CCOc1cc(C(C)(C)C)ccc1C1COC(c2c(F)cccc2F)=N1` (centres undefined), the figures for the AC50 in test [1] and in test [7] were 8.25 µM (active) and 8.48 µM (active), respectively. For the same compound, the outcome is “inactive” in test [2]; “inactive” in test [3]; “inactive” with TIMP1, TIMP1 (gene 7076); “inactive” in test [4]; “inactive” in test [5]; “inactive” in test [8].

For the compound `CC1(C)CON(Cc2ccccc2Cl)C1=O`, the outcome was “inactive” in [1]; “inactive” in test [2]; “inactive” in [3]; “inactive” with TIMP1, TIMP1 (gene 7076); “inactive” in test [4]; “inactive” in test [5]. Also, the result in test [6] and in [8] was inactive. Further, the AC50 in test [7] was 9.92 µM (active).

With `COc1cc(Cl)c(OC)cc1Cl`, the outcome in test [1] was “inactive”; in [2], “inactive”; in test [3] it was “inactive”; with TIMP1, TIMP1 (gene 7076), “inactive”; in test [4], “inactive”; in test [5] it was “inactive”. In addition, the outcome in test [6] and in test [8] was inactive. Moreover, the half-maximal activity concentration (AC50) in [7] was 2.69 µM (active).

For the compound `Cn1c(-c2ccccc2)cc(-c2ccccc2)[n+]1C`, the AC50 was 50 µM (active) in test [1]; 82.9 µM (active) in the test with TIMP1, TIMP1 (gene 7076); 72.2 µM (active) in [4]; 50 µM (active) in test [5]; 86.5 µM (active) in test [6]; 39.9 µM (active) in [7]. Moreover, in test [8], the AC50 is 75.2 µM (active). For the same compound, the compound was called inactive in test [2] and in test [3].

Take `CC(C)Nc1nc(Cl)nc(NC(C)C)n1`: the outcome in [1] was “inactive”; in test [2], “inactive”; in [3], “inactive”; in the test with TIMP1, TIMP1 (gene 7076), “inactive”; in test [4] it was “inactive”; in [5], “inactive”. Also, the outcome in test [6] and in test [8] was inactive. Also, the AC50 in test [7] was 8.13 µM (active).

Take `CCOc1nc(F)cc2nc(S(=O)(=O)Nc3c(Cl)cccc3Cl)nn12`: the outcome in test [1] was “inactive”; in test [2], “inactive”; in [3] it was “inactive”; in the test with TIMP1, TIMP1 (gene 7076) it was “inactive”; in [4], “inactive”; in [5] it was “inactive”. Besides, the compound was classed as inactive in [6], in [7] and in test [8].

In the case of `CO/N=C(/C1=NOCCO1)c1ccccc1Oc1ncnc(Oc2ccccc2Cl)c1F`, the AC50 in test [1] was 33.9 µM (active); in test [2] it was 31.2 µM (active); with TIMP1, TIMP1 (gene 7076), 50 µM (active); in [5], 27.1 µM (active); in [6], 27.1 µM (active); in [7] it was 35.8 µM (active). Also, in [8], the AC50 is 50 µM (active). Also, the outcome in test [3] and in [4] was inactive.

For `COP(=S)(OC)Oc1ccc([N+](=O)[O-])c(C)c1`, the outcome in test [1] was “inactive”; in [2] it was “inactive”; in [3], “inactive”; in the test with TIMP1, TIMP1 (gene 7076), “inactive”; in test [4] it was “inactive”; in test [5] it was “inactive”. Also, the result in [6] and in test [8] was inactive. Also, in test [7], the AC50 is 11.5 µM (active).

Regarding `Cc1cc(C)nc(Nc2ccccc2)n1`, the outcome was “inactive” in [1]; “inactive” in [2]; “inactive” in test [3]; “inactive” with TIMP1, TIMP1 (gene 7076); “inactive” in test [4]; “inactive” in [5]. Besides, the result in test [6] and in test [8] was inactive. Moreover, the AC50 in [7] is 68.6 µM (active).
